A number with no mark means an inactive call.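 Rule for the calls: active = AUC reduced over 20% with Padj below 0.05 in at least 2 of 3 replicates; inactive = otherwise.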

The assay deals with Collinsella aerofaciens. Kind of assay: growth AUC relative to DMSO control (median of replicates) (fraction); higher = more growth (less inhibition), active = hit call of the paper. Conditions: 20 µM; 24 h. In short, it runs like this: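 Hourly OD600 readings over 24 h tracked anaerobic gut bacterial monocultures grown at 37 °C in mGAM from OD600 0.05 with 20 µM compound (1% DMSO). After the minimum OD was set to 0, area under the growth curve was normalised to the plate median of solvent-only wells, or to row and column medians on the industrial chemical plate. Values are medians of three biological replicates grown on separate days.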
With `Nc1cccc(O)c1`, the “growth AUC” value was 0.998.
In the case of `CCc1cccc(C)c1NC(C)C(=O)O` (racemic), the “growth AUC” value was 0.985.
Take `CCc1ccc(C(c2ccc(CC)cc2)C(Cl)Cl)cc1`: the “growth AUC” value is 0.901.
Regarding `CC(C)N(C(=O)CS(=O)CC(=O)O)c1ccc(F)cc1` (centres undefined), the “growth AUC” value was 1.
To `O=[N+]([O-])c1ccc(Oc2c(Cl)cc(Cl)cc2Cl)cc1` belongs 0.935; to `CCOC(=O)c1nc(C(Cl)(Cl)Cl)n(-c2ccc(Cl)cc2Cl)n1`, 0.952; to `Cc1ccc2c(c1)[C@H](Nc1nc(N)nc(C(C)F)n1)[C@@H](C)C2` (some centres undefined), 1.01.
With `CCCCCCCC(=O)Oc1c(Br)cc(C#N)cc1Br`, the “growth AUC” value is 0.971.
Regarding `CCNc1nc(N)[nH]c(=O)n1`, the “growth AUC” value is 1.04.
Consider `CN(C)C(=O)Nc1cc(C(C)(C)C)on1`, for which the “growth AUC” value is 0.989.
Regarding `O=C(NC(=O)c1c(F)cccc1F)Nc1cc(C(F)(F)F)cc(C(F)(F)F)c1Cl`, the “growth AUC” value is 1.02.
Consider `COC(=O)CSc1cc(N=c2sc(=O)n3n2CCCC3)c(F)cc1Cl`, for which the “growth AUC” value was 1.01.
Regarding `CCN(Cc1c(F)cccc1Cl)c1c([N+](=O)[O-])cc(C(F)(F)F)cc1[N+](=O)[O-]`, the “growth AUC” value is 0.829.
For the compound `CCNC(=O)[C@@H](C)OC(=O)Nc1ccccc1`, the “growth AUC” value was 1.1.
`CON=C(Cc1cccnc1)c1ccc(Cl)cc1Cl`: the “growth AUC” value was 0.945.
In the case of `COC(=O)Nc1ccc(Cl)c(Cl)c1`, the “growth AUC” value is 1.02.
As for `CC[N+](CC)(CC(=O)Nc1c(C)cccc1C)Cc1ccccc1.O=C([O-])c1ccccc1`, the “growth AUC” value was 1.
To `CC(C)(C)[C@@H](O)[C@@H](Cc1ccc(Cl)cc1)n1cncn1` (mixture of isomers) belongs 0.967.
For the compound `COCC(=O)N(c1c(C)cccc1C)C(C)C(=O)O` (centres undefined), the “growth AUC” value was 1.08.
For the compound `COC(=O)c1ccccc1S(=O)(=O)NC(=O)n1nc(OCC(C)O)n(C)c1=O` (centres undefined), the “growth AUC” value is 1.02.
Take `CCOC(=O)Cc1[nH]nc2ccc(Cl)cc12`: the “growth AUC” value was 0.969.
With `CCCCCCCC/C=C\CCCCCCCC(N)=O`, the “growth AUC” value is 0.857.
Regarding `COC1CCC2(CC1)NC(=O)C(c1cc(C)ccc1C)=C2OC1OC(CO)C(O)C(O)C1O` (centres undefined), the “growth AUC” value is 1.01.
Take `COC(=O)c1ccc(C(F)(F)F)nc1S(=O)(=O)[N-]C(=O)Nc1nc(OC)cc(OC)n1.[Na+]`: the “growth AUC” value was 1.03.
On to `COC1CCC2(CC1)NC(=O)C(c1cc(C)ccc1C)=C2O` (centres undefined), for which the “growth AUC” value was 1.05.
Take `O=C(Nc1ccc(O)cc1-c1ccc(Cl)cc1)c1cccnc1Cl`: the “growth AUC” value was 1.02.
As for `Cc1nn(C)c(F)c1C(=O)Nc1ccccc1C(C)CC(C)C` (centres undefined), the “growth AUC” value is 1.02.
In the case of `O=C(NCc1ncc(C(F)(F)F)cc1Cl)c1c(Cl)cccc1Cl` it was 0.987.
`CC1COc2ccccc2N1C(=O)C(Cl)Cl` (centres undefined): the “growth AUC” value was 0.89.
For `CCc1cccc(C)c1NC(=O)C(=O)O`, the “growth AUC” value was 0.983.
Turning to `Cc1[nH]oc(=O)c1N=Nc1ccccc1Cl`, the “growth AUC” value is 0.961.
Consider `COc1ccccc1C(=O)NS(=O)(=O)c1ccc(C(=O)NC2CC2)cc1`, for which the “growth AUC” value was 1.02.
`O=C(O)c1ccc(Cl)cc1Cl`: the “growth AUC” value was 1.02.
`CCCCCCCC/C=C\CCCCCCCCCCCCC`: the “growth AUC” value is 1.02.
As for `COC(=O)COc1ccc(Cl)cc1C`, the “growth AUC” value is 1.01.
To `CC(C)OC(=O)N[C@H](C(=O)N[C@H](C)c1nc2ccc(F)cc2s1)C(C)C` belongs 0.964; to `CCNc1nc(N)nc(Cl)n1`, 0.996.
As to `Cc1nn(C)c(OCC(=O)c2ccccc2)c1C(=O)c1ccc(Cl)cc1Cl`, the “growth AUC” value was 1.01.
In the case of `Cc1cc(C)c(C2=C(O)C3(CCCC3)OC2=O)c(C)c1`, the “growth AUC” value was 1.04.

For the origin of these results see the supplement of paper PMC12669032.
